Screens as filed in PubChem BioAssay.
HTT ATP protect – qHTS Multiplex Assay to Identify Dual Action Probes in a Cell Model of Huntington: Cytoprotection (ATP); actives 0.14% (n = 230,000); AID 1471, 2008; Potency, µM (highest dose often 56.4 µM), inactives show cytoprotection (ATP increase), hits mostly activators; PC12 HTT-Q103 induced, cytoprotection, ATP luminescence, 40 h; note: potency is the fitted concentration of half-maximal effect; % of control where 0% means no effect; nearly all actives have a fitted effect of over 45% in size
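Readout: ATPlite luminescence (ATP level). Model: stable PC12, inducible Htt exon1 Q103-GFP. Inducer: tebufenozide, 100 nM final. Compounds: dose series. No G418 in medium.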
ALDH1A1 inh – qHTS Assay for Inhibitors of Aldehyde Dehydrogenase 1 (ALDH1A1) | Potency, µM (top dose mostly 75.3 µM), for inactives: at the highest dose activity, negative = inhibition, usual class: inhibitors | Purified ALDH1A1, NADH fluorescence, propionaldehyde substrate | actives 7.3% (n = 220,000); active = well fitted inhibition curve with a large enough effect, not every such curve was filed as active; inconclusive = small, poorly fitted or top-dose-only effect, or another doubt; inactive = no such curve, though single readings can be large or run the other way;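 note: potency is the fitted concentration of half-maximal effect; plate controls were no enzyme wells and a reference inhibitor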
Target sequence (P00352 whole entry, looked up): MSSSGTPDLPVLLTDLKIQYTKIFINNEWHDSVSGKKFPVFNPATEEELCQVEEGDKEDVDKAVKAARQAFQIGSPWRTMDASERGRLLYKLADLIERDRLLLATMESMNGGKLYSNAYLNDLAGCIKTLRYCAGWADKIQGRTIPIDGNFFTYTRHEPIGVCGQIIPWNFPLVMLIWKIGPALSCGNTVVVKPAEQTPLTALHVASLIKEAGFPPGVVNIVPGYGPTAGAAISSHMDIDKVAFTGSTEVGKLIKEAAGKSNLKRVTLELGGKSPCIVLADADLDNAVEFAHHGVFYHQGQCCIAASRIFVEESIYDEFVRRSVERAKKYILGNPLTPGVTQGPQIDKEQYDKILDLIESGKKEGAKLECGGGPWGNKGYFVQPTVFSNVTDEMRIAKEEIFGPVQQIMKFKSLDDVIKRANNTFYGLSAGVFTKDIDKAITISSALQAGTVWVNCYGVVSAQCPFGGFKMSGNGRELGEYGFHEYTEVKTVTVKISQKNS
HttQ103 aggreg – qHTS Multiplex Assay to Identify Dual Action Probes in a Cell Model of Huntington: Aggregate Formation (GFP); PC12 HttQ103-GFP aggregates, Acumen cytometry, 40 h; Potency, µM (highest dose often 46.1 µM), for inactives: at the top dose activity change, negative = inhibition, usual class: inhibitors; actives 1.1% (n = 220,000); note: potency is the fitted concentration of half-maximal effect; % is set by controls: 0 for no effect and ±100 for the full control effect; nearly all actives have a fitted effect of over 60% in size
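Inducible Q103 Huntingtin exon 1–GFP PC12 line, 1500 cells/well in phenol red free DMEM with 5% equine and 5% calf serum. Tebufenozide 100 nM induced expression; compounds titrated; aggregates quantified by cytometry.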
PNC assembly inh – High Content Assay for Compounds that inhibit the Assembly of the Perinucleolar Compartment; PC3M PTB-GFP, PNC prevalence imaging, 16 h; active compounds read low; activity change (PNC), negative = inhibition, % at 10 µM; actives 3.1% (n = 140,000); AID 2417, 2010;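 active = readout at or below -70, meaning at least 70% loss of cells showing the perinucleolar compartment, a nuclear body marking cancer cells; inconclusive = readout between -30 and a set limit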;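 note: plate controls were DMSO wells for no effect and camptothecin positive control wells for full effect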
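Read-out is percentage of cells bearing a perinucleolar compartment, from automated 20x imaging of fixed, Hoechst-stained PC3M PTB-GFP cells. Cells were seeded 4 h, then exposed 16 h to compound (23 nl of library stock) in duplicate plates.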
HPGD inh – qHTS Assay for Inhibitors of HPGD (15-Hydroxyprostaglandin Dehydrogenase); 15-hydroxyprostaglandin dehydrogenase [NAD(+)] (Homo sapiens), P15428; purified HPGD, NADH fluorescence kinetic, PGE2 substrate; Potency, µM, for the others: at the top dose activity change, negative = inhibition, usual class: inhibitors; actives 4.3% (n = 150,000); active = well fitted inhibition curve with a large enough effect, not every such curve was filed as active; inconclusive = small, poorly fitted or top-dose-only effect, or another doubt; inactive = no such curve, though single readings can be large or run the other way; note: potency is the fitted concentration of half-maximal effect; % is set by controls: 0 for no effect and ±100 for the full control effect
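NADH formation kinetics: reaction with 30 uM PGE2 and 1 mM NAD+ (final), 20 nM enzyme, Tris-HCl pH 8 with Tween 20, after 15 min compound preincubation at room temperature. Fluorescence change, last versus first of five reads.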
CBFb RUNX1 block – qHTS Assay for Compounds Blocking the Interaction Between CBF-beta and RUNX1 for the Treatment of Acute Myeloid Leukemia. AlphaScreen CBFb-His/RUNX1-biotin binding, biochemical. Potency, µM (highest dose often 59.8 µM), without a hit: at the top dose activity, negative = inhibition, usual class: inhibitors. 230,000 tested, under 10 active. AID 1477, 2009; note: % of control where 0% means no effect
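Inhibition was taken as any reduction in AlphaScreen signal from the CBF-beta–RUNX1 pair (His and biotin tags, 30 nM each), measured after compound (15 min) and bead (90 min) incubations at room temperature.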
* marks the source's active call; other numbers are inactive results; i = inactive; ? = inconclusive; . = no result shown; [ ] = dose if it differs, or a comment. Most compounds without a hit are left out; they make up all but 11% or so of the library. Unless noted, calls come from the whole dose curve; as a rule, active = well fitted curve in the direction sought with a large enough effect; inconclusive = small, poorly fitted or top-dose-only effect, or another doubt; inactive = no such curve, though single readings can be large; an effect the other way counts as inactive or inconclusive.

SMILES	HTT ATP protect	ALDH1A1 inh	HttQ103 aggreg	PNC assembly inh	HPGD inh	CBFb RUNX1 block
COc1ccc(C(=O)Nc2ccc(S(=O)(=O)NC(C)=O)cc2)cc1[N+](=O)[O-]	-23%	?	-3%	.	.	3%
O=C(NC(=S)Nc1ccccc1N1CCCCC1)c1ccccc1	13%	19µM*	3%[9.22 µM]	.	.	-15%
O=C(O)CCCn1nc(C(F)(F)F)c2c1CCCCC2	7%	?	?	-92*	-16%	9%
COc1cccc(-c2ccc(=O)n(CC(=O)Nc3ccc(C(=O)N4CCCC4)cc3)n2)c1	-9%	?	8%	32	13µM*	-6%
c1ccc(CNc2ncncc2-c2ccoc2)cc1	24%	?	.	.	.	.
O=C(O)/C=C\C(=O)Nc1ccc(N2CCN(c3cccc(Cl)c3)CC2)cc1	3%[10 µM]	28µM*	-4%[9.22 µM]	.	.	-21%
Nc1ccc(N2CCN(c3cccc(Cl)c3)CC2)cc1	.	14µM*	2%	11	-10%	-8%
CCOC(=O)c1sc(=S)n(C)c1NC(=O)c1ccccc1	-11%[10 µM]	3.5µM*	3%	?	8.9µM*	9%
Cc1ccc(C(=O)C2=C(O)C(=O)N(c3ncccn3)C2c2cccc(Cl)c2)o1 (stereo not drawn)	-14%	13µM*	16%	1	-12%	-10%
COC(=O)c1c(N)n(-c2ccc(N3CCOCC3)cc2)c2nc3ccccc3nc12	-20%[10 µM]	18µM*	11%	15	-26%	-17%
CCCCOC(=O)c1ccc(NC(=O)CSc2nncn2C)cc1	9%	?	14%	54	.	0%
CC1(C)COCN1COC1CCCCC1	-12%[10 µM]	4%[13.5 µM]	.	.	-6%	.
CCOC(=O)/C(C#N)=C/Nc1ccccc1OC(F)(F)F	22%[10 µM]	.	12%[9.22 µM]	.	.	0%
COc1cccc([C@@H]2Oc3ccc(OC)cc3C(=O)[C@H]2OC(=O)NCCOc2ccccc2)c1	-9%	1%	.	.	-14%	-6%
S=c1[nH]nc(CSCCOc2ccccc2)o1	11%[10 µM]	20µM*	-10%[9.22 µM]	.	.	7%
CCOC(=O)/C(C#N)=N/Nc1c(C)n(C)n(-c2ccccc2)c1=O	-25%	7.9µM*	-8%	.	.	-12%
COc1ccccc1Nc1nc(N)nc(CN2CCC(C)CC2)n1	-25%	8%	-10%	.	.	-5%
CC1=NOC(=O)/C1=C\c1ccc(-c2ccccc2Br)o1	-39%	18µM*	-3%	.	.	-5%
C/C(=N\Nc1ccccn1)c1ccc(S(=O)(=O)NCc2ccco2)cc1	14%[0.074 µM]	29%	-12%	-83*	-13%	-29%
CCc1ccc(N(C)S(=O)(=O)c2ccc3[nH]cc(C(=O)NCCN4CCOCC4)c(=O)c3c2)cc1	15%	22µM*	19%[1.84 µM]	16	?	0%
S=c1[nH]nc(COc2ccc3ccccc3c2)o1	-9%[10 µM]	3.5µM*	-16%	-27	-20%	9%
CCOC(=O)c1[nH]c(C)c(C(=O)NC2CCCC2)c1C	-3%	2%	-7%	9	18µM*	0%
O=C(NCCc1ccccc1)c1cccs1	-24%	7%	2%[9.22 µM]	10	-13%	0%
O=C(Nc1nccs1)c1cc(-c2ccccc2)nc2ccccc12	.	-7%	-16%	54	18µM*	-11%
CC(C)c1ccc(-c2nnc(N)s2)cc1	-29%[10 µM]	2%	2%	4	35µM*	6%
SMILES	HTT ATP protect	ALDH1A1 inh	HttQ103 aggreg	PNC assembly inh	HPGD inh	CBFb RUNX1 block
COc1ccc(CCN(C)CCC[C@@](C#N)(c2cc(OC)c(OC)c(OC)c2)C(C)C)cc1OC	-6%[1.9 µM]	.	.	.	.	.
COc1ccc(NC(=O)CN2CCN(CC(=O)Nc3ccc4c(c3)OCO4)CC2)cc1	0%	6.3µM*	-2%	?	-5%	9%
CCCC[C@@H]1CCCO[C@@](C(=O)NCCN2CCOCC2)(C(F)(F)F)C1	.	.	.	.	.	-4%
CCC(NC(=O)c1ccc([N+](=O)[O-])cc1[N+](=O)[O-])c1ccccc1 (stereo not drawn)	-4%	4%	-7%	13	-3%	-1%
Cc1ccccc1Oc1ncnc(N)c1[N+](=O)[O-]	2%	4%	8%	.	.	-2%
COC(=O)COc1cccc(NC(=O)c2cccs2)c1	-23%[0.074 µM]	9%	-1%	-118*	-15%	9%
